From PubChem BioAssay (NCI)
The panel holds about 83,000 compounds, 20% with a hit somewhere; the sample as a whole holds those more often.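 A percent growth of 40 corresponds to 60% growth inhibition; 0 means no net growth; -100 means all cells died. Active threshold: below 10.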 Unmarked numbers belong to inactive results. Active and inactive are the calls of the source.

Columns and labels:
Assay in all cases: NCI-60 one-dose screen, 48 h (100 = growth as untreated, 0 = no growth, -100 = all killed)
[1] = test system: SK-MEL-2 melanoma; conditions: 10 µM
[2] = test system: EKVX NSCLC; conditions: 10 µM unless noted
[3] = test system: SN12C renal; conditions: 10 µM unless noted
[4] = test system: UO-31 renal; conditions: 10 µM unless noted
[5] = test system: TK-10 renal; conditions: 10 µM unless noted
[6] = test system: ACHN renal; conditions: 10 µM unless noted
[7] = test system: A498 renal; conditions: 10 µM unless noted
[8] = test system: CCRF-CEM leukemia; conditions: 10 µM unless noted
[9] = test system: MOLT-4 leukemia; conditions: 10 µM unless noted
[10] = test system: CAKI-1 renal; conditions: 10 µM unless noted

Structure (SMILES) | growth [1] | growth [2] | growth [3] | growth [4] | growth [5] | growth [6] | growth [7] | growth [8] | growth [9] | growth [10]
Cc1sc2c(c1C)c(=O)nc1c(-c3nc(-c4ccccc4)cs3)n[nH]n12 | 99.9% | 80.1% | 100% | 76.2% | 145% | 97.1% | 105% | 85.8% | 85.7% | 
CC(C)C1CCC(C)C(C2(C#N)C(N)=NC(N)=C2C#N)C1=O (stereo not given) | 109% | 94.4% | 100% | 80.2% | 115% | 107% | 105% | 103% | 96.1% | 
COC(=O)C1=C(C(=O)OC)C23C=C(C)C1C2=C(C)C1(CC1)[C@@](C)(O)C3=O (stereo not given in full) | -54.6% (active) | -6% (active) | 9.49% (active) | -28% (active) | -6.99% (active) | 3.21% (active) | -44% (active) | 66.5% | 73.6% | 
CC(CCCC(=O)O)c1ccoc1 (stereo not given) | 105% | 96% | 105% | 86.2% | 98.3% | 111% | 110% | 109% | 109% | 
O=C(Nc1ccc(C2=NCCCN2)cc1)c1ccc(C(=O)Nc2ccc(C3=NCCCN3)cc2)nc1 | 109% | 96% | 99.8% | 82.6% | 122% | 107% | 127% | 107% | 85.8% | 
COc1cc2c3c(c1)nc(C)n3CCC2 | 100% | 95.5% | 99.6% | 91.1% | 99% | 108% | 100% | 93.2% | 98.4% | 
C=CC(=O)N(C)[C@H]1C[C@H]2OC(C)(C1OC)n1c3ccccc3c3c4c(c5c6ccccc6n2c5c31)C(=O)NC4 (stereo not given in full) | -24.6% (active) | 17.9% | 6.85% (active) | -30.5% (active) | -2.16% (active) | 12.9% | -38.7% (active) | -7.8% (active) | -40.1% (active) | 
Nc1c2c(c(O)c3c1=C(CO)C=N3)=NCCS2 | -54.6% (active) | -63.8% (active) | -63.4% (active) | -86.3% (active) | -79.4% (active) | 0.734% (active) | -88.2% (active) | 6.13% (active) | -24.7% (active) | 
CCOC(=O)C1=C(C)N=C2Sc3cc(OC(F)(F)F)ccc3N2[C@H]1c1ccccn1 | 43.6% | 26.8% | 47.4% | 33.1% | 51.1% | 32.8% |  | 43.3% | 29.5% | 27.9%
COc1ccc2c(CCCC(c3ccccc3)c3ccccc3)c3[n+](cc2c1OC)CCc1cc2c(cc1-3)OCO2 | -52.4% (active) | 14.9% | -65.6% (active) | 5.46% (active) | -30.7% (active) | 11.6% |  | 5.53% (active) | -20.5% (active) | 57.7%
Nc1nc(=S)c2ncn(C3OC(COC(=O)c4ccc(Cl)cc4)C(OC(=O)c4ccc(Cl)cc4)C3OC(=O)c3ccc(Cl)cc3)c2[nH]1 (stereo not given) | 94.5% | 71.4% | 92.7% | 79.4% | 91.3% | 98.2% | 75% | 12.7% | 65.1% | 
Fc1ccc(NCc2cn(-c3ccccc3)nc2-c2ccc(OCc3ccccc3)cc2)cc1Cl | 91.9% | 85.7% | 91.6% | 75% | 93.7% | 91% | 119% | 92% | 85.8% | 
CC(=O)C(C(C)=O)C(c1ccccc1)C(C(C)=O)C(C)=O | 100% | 96.9% | 98.9% | 90.9% | 98.1% | 106% | 105% | 93.5% | 104% | 
O=C1CC(c2ccc3c(c2)OCO3)c2ncn(-c3ccc(Cl)cc3)c2N1 (stereo not given) | 43.4% | 68.2% | 56.6% | 61.3% | 67.9% | 53.9% |  | 28.2% | 32% | 37.1%
CC(N)C(Cc1ccccc1)c1ccc(Cl)cc1 (stereo not given) | 96.7% | 91.6% | 90.7% | 65.4% | 89.5% | 97% |  |  | 76.4% | 79.1%
COC(=O)C1CCc2sc3ncnc(Nc4cn[nH]c4C(=O)Nc4ccc(CN5CCN(C)CC5)cc4)c3c21 (stereo not given) | -20.4% (active) | 8.24% (active) | 12.7% | -15.3% (active) | 5.51% (active) | 4.58% (active) | -25.6% (active) | 1.79% (active) | -6.03% (active) | 
Cc1ccc2oc(=O)cc(-c3cc(-c4cc5ccccc5oc4=O)nc(N)c3C#N)c2c1 | 87.2% | 79% | 68.2% | 48.5% | 71.9% | 41.6% | 80.1% | 93.7% | 93.9% | 
COc1cc(C(=O)NNC(=O)c2ccc(NC(=O)CCl)cc2)cc(OC)c1OC | 80.7% | 92.4% | 65.9% | 80.1% | 107% | 89.8% | 85.9% | 33% | 57.2% | 
COc1ccc(-n2c(=O)c3ccccc3n(Cc3ccc(C(=O)NO)cc3)c2=O)cc1 | 14.2% | 16.7% | 33.6% | 55% | 19.6% | 50.3% | -2.54% (active) | 3.15% (active) | -10.1% (active) | 
N#Cc1cc2[nH]c3ccc(OC(F)(F)F)cc3c2oc1=O | 66.5% | 76.1% | 95.9% | 59.1% | 132% | 84.4% | 76.8% | 90.4% | 84.5% | 
Cc1cc2c(-c3nc4ccccn4c3Nc3cccc4ccccc34)c(O)c(O)cc2c(O)c1-c1c(C)cc2c(-c3nc4ccccn4c3Nc3cccc4ccccc34)c(O)c(O)cc2c1O | 38.3% | 51.4% | 16.7% | 44% | 50.9% | 49.2% | 29.6% | 27.3% | 31.2% | 
Nc1cc2c(cc1Br)-c1c(C(=O)O)cccc1C2O (stereo not given) | 131% | 88.3% | 109% | 102% | 117% | 108% | 129% | 124% | 115% | 
Cc1cc2c(-c3nc4ccccn4c3NC34CC5CC(CC(C5)C3)C4)c(O)c(O)cc2c(O)c1-c1c(C)cc2c(-c3nc4ccccn4c3NC34CC5CC(CC(C5)C3)C4)c(O)c(O)cc2c1O | -2.48% (active) | 5.97% (active) | 15.9% | -2.25% (active) | 7.59% (active) | 7.04% (active) | 10.8% | 16.4% | 8.13% (active) | 
Clc1ccc2c(NCCCNCc3ccc4c(c3)OCO4)ccnc2c1 | 29.3% | 71.8% | 66.6% | 35.8% | 78.4% | 40.6% | 101% | 41.7% | 25.1% | 
COc1cnc2c(c1)C(=O)c1c-2n(CCCn2ccnc2)c(=O)c2cc(Cl)ccc12 | 50% | 40.2% | 10% | -0.232% (active) | 45.9% | -3.65% (active) | -41.2% (active) | -11.9% (active) | -23.6% (active) | 
Clc1ccc2c(NCCNc3nc(N4CCCC4)nc4ccccc34)ccnc2c1 | -42.9% (active) | 24.4% | 3.63% (active) | -72.3% (active) | -47.3% (active) | -83% (active) | -5.18% (active) | 5.08% (active) | -5.18% (active) | 
CC(C)=CCc1cc2c(cc1O)C1=C(C(=O)C3=C(NCCS3(=O)=O)C1=O)C(C=C(C)C)O2 (stereo not given) | 19.3% | 48.6% | -43.3% (active) | 41.6% | 122% | 62.4% | 94.9% | 0.962% (active) | -22.3% (active) | 
CCc1nc2ccc(Cc3ccc(C(=O)NO)cc3)cc2c(=O)n1CCc1ccccc1 | -33.4% (active) | -23.3% (active) | -20.5% (active) | -63.4% (active) | -29.7% (active) | -35.3% (active) | -75.9% (active) | 2.95% (active) | -18.7% (active) | 
CCOC(=O)C1=C(C)NC(=O)NC1c1cc(=O)oc2ccc(C)cc12 (stereo not given) | 95.6% | 95.2% | 101% | 93.1% | 97.1% | 114% | 104% | 101% | 99.1% | 
